Source: PubChem (The Scripps Research Institute Molecular Screening Center)
DAGLB inhibitor: blocks human DAGLB lipase activity; Q8NCG7; inhibition, % at 5.17 µM; AID 504411; 340,000 compounds, 0.059% hits; HEK293T DAGLB membrane lysate, EnzChek fluorogenic substrate; in the data active = inhibition above about 34%;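 also: 0% = enzyme with vehicle and 100% = wells lacking enzyme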
PAFAH2 inh: inhibitors of human PAFAH2; inhibition, % at 3.39 µM; 340,000 compounds, 0.99% hits; AID 492956; recombinant PAFAH2, FP-rhodamine activity probe, fluorescence polarization;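 active = inhibition above the mean over all tested compounds plus 3 SD, cut at about 30% in these data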;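 also: inhibitors block probe labeling of enzyme so polarization drops; 0% = enzyme with DMSO and 100% = wells lacking PAFAH2 protein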
PAFAH1B2 FP inh: inhibitors of human PAFAH1B2 | P68402 | recombinant PAFAH1B2, FP-rhodamine activity probe, fluorescence polarization | inhibition, % at 3.39 µM | 340,000 compounds, 1.2% hits | AID 492953;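 active = inhibition above the mean of all tested compounds plus 3 SD, cut at about 24% in these data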;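 also: 0% = enzyme with DMSO and 100% = wells lacking PAFAH1B2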
Target sequence (P68402 whole entry, looked up): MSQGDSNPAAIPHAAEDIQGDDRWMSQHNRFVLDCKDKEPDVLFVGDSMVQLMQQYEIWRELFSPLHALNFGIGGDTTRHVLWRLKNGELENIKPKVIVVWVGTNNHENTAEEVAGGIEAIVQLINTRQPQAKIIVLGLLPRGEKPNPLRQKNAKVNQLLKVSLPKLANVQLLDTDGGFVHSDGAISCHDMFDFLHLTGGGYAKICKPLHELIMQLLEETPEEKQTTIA
pPAFAH FP inh: pPAFAH (human) enzyme inhibition; inhibition, % at 3.39 µM; recombinant pPAFAH, FP-rhodamine probe fluorescence polarization; 330,000 compounds, 1.5% hits; Q13093;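 active = inhibition above the mean inhibition across the screen plus 3 SD, cut at about 25% in these data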;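 also: inhibitors block binding of the rhodamine activity-based probe so polarization drops; 0% = enzyme with DMSO and 100% = wells lacking pPAFAH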
PAFAH1B3 FP inh: blocks human PAF acetylhydrolase 1B catalytic subunit 3 | inhibition, % at 3.39 µM | 340,000 compounds, 0.28% hits | recombinant PAFAH1B3, FP-rhodamine probe, fluorescence polarization | Q15102;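 active = inhibition above the screen-wide average of all tested compounds plus 3 SD, cut at about 25% in these data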;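 also: 0% = enzyme with DMSO only and 100% = wells lacking PAFAH1B3 protein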
Target sequence (Q15102 whole entry, looked up): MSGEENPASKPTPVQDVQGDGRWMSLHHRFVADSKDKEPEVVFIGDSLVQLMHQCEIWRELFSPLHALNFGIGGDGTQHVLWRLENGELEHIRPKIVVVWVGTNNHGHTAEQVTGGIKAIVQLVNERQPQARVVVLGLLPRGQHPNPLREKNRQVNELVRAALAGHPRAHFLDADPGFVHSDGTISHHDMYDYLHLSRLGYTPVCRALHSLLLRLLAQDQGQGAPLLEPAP
HTRA1 inh: inhibitors of human serine peptidase HTRA1; Q92743; recombinant HTRA1, FP-rhodamine activity-based probe, fluorescence polarization; inhibition, % at 5.96 µM; 340,000 compounds, 0.5% hits; AID 504803; in the data active = inhibition above about 36%;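 also: 0% = enzyme with DMSO and 100% = wells lacking enzyme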
An asterisk follows results filed as active; nt = no result shown. In the library only some 2.8% were active in any assay of this set; here they are far more common.

SMILES	DAGLB inhibitor	PAFAH2 inh	PAFAH1B2 FP inh	pPAFAH FP inh	PAFAH1B3 FP inh	HTRA1 inh
CCOc1ccc(S(=O)(=O)Nc2cc(SCC(=O)O)c(O)c3ccccc23)cc1	-6.2	21.1	16.0	nt	23.4	31.6
CSc1ccc(CCNC(=O)c2ccc(CS(=O)Cc3ccc(Cl)cc3)o2)cc1 (stereo not drawn)	-3.2	-2.2	6.4	29.9*	3.8	-8.8
O=C(O)CCCC(=O)N1CCN(c2nc(-c3ccccc3Cl)c3cc(Br)ccc3n2)CC1	4.0	-0.4	1.2	27.7*	-1.8	5.2
COc1ccc(NC(=O)COC(=O)Cc2ccc(Br)cc2)cc1	-7.0	-0.7	4.4	29.1*	16.9	-5.5
Nc1c(C(=O)Nc2ccccc2F)sc2nc(-c3ccco3)ccc12	5.1	23.8	-3.4	31.2*	3.2	16.5
CS(=O)(=O)C1=NSC2=NC(=O)/C(=C\c3ccc(OS(=O)(=O)c4ccccc4)cc3)C(=N)N21	3.1	-7.2	24.9*	8.0	0.7	-5.4
COCC(C)NS(=O)(=O)c1ccc(NC(=O)c2ccccn2)cc1 (stereo not drawn)	0.5	3.4	9.1	-1.2	1.9	-6.1
COc1ccc(/C=C/C(=O)OCC(=O)NCCNC(=O)COC(=O)/C=C/c2ccc(OC)cc2)cc1	-2.2	0.4	1.6	-0.7	-6.4	-3.7
CCSC(=O)NC12CC3CC(CC(C3)C1)C2	-4.9	3.2	16.6	2.7	1.0	2.0
COC/C=C/C1=CC2=CC(=O)C(C)(OC(=O)c3cnc4ccccc4n3)C(=O)C2=CN1CCc1ccccn1 (stereo not drawn)	nt	nt	nt	24.9*	nt	nt
OCC[C@@H]1C[C@H](O)[C@@H](O)[C@]2(OCc3ccccc32)O1	0.3	6.6	0.8	0.0	10.6	-8.3
O=C(C1CCCO1)N1CCN(S(=O)(=O)c2cc(C(F)(F)F)ccc2Cl)CC1 (stereo not drawn)	2.9	-0.9	-0.6	nt	5.5	4.0
N/C(=N\OC(=O)CCCOc1ccccc1)c1ccncc1	-4.4	1.9	13.8	-0.9	0.0	5.7
CCc1ccccc1NC(=O)NC1CCCCC1	-5.1	2.0	6.4	3.5	-0.7	-0.2
Cc1cc(C)cc(N(CCC#N)C(=O)COC(=O)C2CCN(S(=O)(=O)c3ccc(C)c(C)c3)CC2)c1	-1.7	-1.5	4.3	2.4	-1.9	-9.4
CC(C)=CCC/C(C)=C/CNC(=O)C[C@H]1C[C@H](C(=O)N2CCOCC2)[C@@]2(C)c3[nH]c4cc(-c5ccco5)ccc4c3CCN2C1=O	2.1	5.2	2.6	24.8*	1.0	-6.0
Cc1ccc(S(=O)(=O)NC(=O)NCCCN2CCOCC2)cc1	2.6	5.5	2.8	-1.1	4.3	0.5
O=c1oc(-c2ccco2)nc2ccccc12	-1.5	23.5	-1.0	-0.7	4.7	-4.2
O=Cc1coc2c(ccc3ccccc32)c1=O	nt	nt	nt	-0.9	nt	nt
O=C1NC(c2cccc(Br)c2)=N/C1=C\c1ccco1	2.3	6.6	-1.8	30.6*	-1.9	6.1
COc1ccc(/C=N/NC(=O)c2ccccc2O)cc1Cn1cc([N+](=O)[O-])cn1	0.4	0.9	-3.9	2.8	6.1	-2.8
CC1(C)CC(NC(=O)C2CCC(=O)N(Cc3ccccc3F)C2)CC(C)(C)C1 (stereo not drawn)	1.6	3.4	27.5*	nt	15.4	0.4
O=C(C1CCCN(S(=O)(=O)c2ccc(Br)cc2)C1)N1CCOCC1 (stereo not drawn)	0.6	0.3	5.8	2.3	-1.5	0.9
CCOc1ccc(CCNC(=O)C(C)N2C(=O)CC(C)(C)Sc3ccccc32)cc1 (stereo not drawn)	-7.7	-7.3	2.8	3.4	5.1	-5.0
Cc1ccccc1Nc1cc2ccccc2c(=O)[nH]1	0.2	10.4	8.6	3.8	54.2*	-0.5
Cc1ccc(SCCNC(=O)c2ccc(C)c(S(=O)(=O)Nc3cccc(C)c3)c2)cc1	-8.0	-18.2	20.6	29.7*	-5.8	-108.5
CCC(OC(=O)c1nsc(Cl)c1Cl)C(=O)NCc1ccco1 (stereo not drawn)	-0.1	-6.6	0.4	26.8*	3.9	-0.1
O=C(CSc1nc2ccccc2s1)NCCCN1CCOCC1	1.2	0.3	1.0	0.8	-3.5	-0.4
